IP6K1 inhibitor: Primary qHTS assay for small molecule inhibitors of Inositol hexaphosphate kinase 1 (IP6K1); IP6K1 kinase, ADP-Glo luminescence, 2 h; active compounds read low; 140,000 tested, 0.81% active; activity change, % (series mostly up to about 58 µM); Inositol hexakisphosphate kinase 1 (Homo sapiens), Q92551; AID 1645851, 2021; in the data active = activity change below about -25%; note: % is set by controls: 0 for no effect and ±100 for the full control effect
Target sequence (Q92551 whole entry, looked up): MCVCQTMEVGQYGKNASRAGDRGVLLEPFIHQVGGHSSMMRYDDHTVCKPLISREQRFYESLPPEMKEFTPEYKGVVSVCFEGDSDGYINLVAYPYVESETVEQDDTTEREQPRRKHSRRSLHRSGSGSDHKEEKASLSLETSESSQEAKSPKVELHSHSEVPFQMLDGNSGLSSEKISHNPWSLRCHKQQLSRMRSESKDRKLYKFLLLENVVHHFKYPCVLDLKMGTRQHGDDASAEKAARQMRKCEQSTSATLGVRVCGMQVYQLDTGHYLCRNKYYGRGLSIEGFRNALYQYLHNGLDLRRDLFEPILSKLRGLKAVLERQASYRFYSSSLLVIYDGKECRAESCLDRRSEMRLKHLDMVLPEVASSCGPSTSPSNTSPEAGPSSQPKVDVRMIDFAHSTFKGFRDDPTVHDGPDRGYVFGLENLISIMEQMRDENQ
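ADP-Glo luminescence measures ADP made by human IP6K1 during a 2 h RT reaction with ATP/IP6 (mix at 1.3 mM/130 uM); top library doses 57.5 and 19.1 uM final.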
KDM5B inh: Primary screen for KDM5B Histone Demethylases FDH-coupled qHTS; KDM5B demethylase, FDH-coupled NADH fluorescence (FDH is formaldehyde dehydrogenase); Potency, µM (series often up to 57.7 µM), most hits filed as inhibitors; AID 1347165, 2019; Lysine-specific demethylase 5B (Homo sapiens), Q9UGL1; 220,000 tested, 2.6% active; active = well fitted inhibition curve with a large enough effect; inconclusive = small, poorly fitted or top-dose-only effect; inactive = no such curve, though single readings can be large or run the other way; note: potency is the fitted concentration of half-maximal effect; 0% is about no effect; nearly all actives have a fitted effect of over 70% in size
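KDM5BΔAP (200 nM final) in 50 mM HEPES pH 7.5, 0.01% Tween-20 was preincubated 10 min at RT with compound over a concentration range. Substrate mix (H3K4me3 12.5 µM, α-KG 25 µM, Fe²⁺, ascorbate, NAD⁺, FDH) was added, and NADH fluorescence change over 30 min gave dose-response curves.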
Active calls of the source: *. Shown are actives, neighbours in structure and some others; about 2.7% of the full set was active somewhere.

Results for CCC(=O)N1Cc2ccccc2CC2(CCCN(CC3CCNC3)C2)C1 (stereo unspecified) ?
IP6K1 inhibitor: 0.0; KDM5B inh: inactive

How did O=C1NC2(CCCN(C(=O)c3ccccn3)C2)Oc2ccccc21 (stereo unspecified) do in these assays?
IP6K1 inhibitor: 33.9; KDM5B inh: inactive

How did CCC(=O)Nc1cc(C(=O)NCC(C)C)c2ccc(C)nc2c1 do in these assays?
IP6K1 inhibitor: 8.6; KDM5B inh: 22.4µM*

How did O=C(Nc1cccc(C(F)(F)F)c1)c1cc(N2CCCCS2(=O)=O)ccc1Cl do in these assays?
KDM5B inh: inactive

Results for CC(C)c1noc([C@@H]2C[C@@H](O)CN2Cc2cc3ccccc3o2)n1 ?
IP6K1 inhibitor: 5.7; KDM5B inh: 39.8µM*

How did CCN(CC)c1cc(CCC(=O)NCc2ccc(Cl)cc2)ccn1 do in these assays?
IP6K1 inhibitor: 18.8; KDM5B inh: 22.4µM*

Results for Cc1noc(C)c1-c1cc2c(c(-c3cccc(OC(C)C)c3)c1)C(=O)N(C)C2 ?
IP6K1 inhibitor: 4.9; KDM5B inh: inconclusive

How did CCCS(=O)(=O)N1CCc2n[nH]c(=O)n2CC1 do in these assays?
IP6K1 inhibitor: -5.8; KDM5B inh: inactive

Results for CS(=O)(=O)Nc1ccc(C2(C(=O)N3CCN(c4ccccn4)CC3)CCCCC2)cc1 ?
IP6K1 inhibitor: 9.9; KDM5B inh: 22.4µM*

How did Cc1cc(CNC(=O)c2cc(-c3ccccc3C)cc3c2OCCN3C)no1 do in these assays?
IP6K1 inhibitor: -17.5; KDM5B inh: 35.5µM*

What do the screens show for `CCc1ccc(C(=O)N2CCCN(c3nnc4ccccn34)CC2)cc1`?
IP6K1 inhibitor: 6.7; KDM5B inh: 25.1µM*

How did O=C(NCc1ccco1)c1ccc2c(c1)n(Cc1ccc(F)cc1)c(=O)c1ccnn12 do in these assays?
IP6K1 inhibitor: 34.9; KDM5B inh: 28.2µM*

What do the screens show for `O=C1COc2ccc(OCc3ccccc3)nc2CN1CCOc1ccccc1`?
IP6K1 inhibitor: -12.1; KDM5B inh: inactive

Results for Cc1cn2nc(C(=O)NCc3ccccc3F)cc2c(N(C)Cc2ccccc2)n1 ?
IP6K1 inhibitor: -5.7; KDM5B inh: 14.1µM*

How did O=C(N[C@H]1CCN2C(=O)c3cc(-c4ccc(Cl)cc4)ccc3NC(=O)[C@H]12)C1CCCC1 do in these assays?
IP6K1 inhibitor: 5.1; KDM5B inh: 25.1µM*

What do the screens show for `O=C(Cc1c[nH]c2ccccc12)NC1CCN(CC2CCCC2)CC1`?
KDM5B inh: inactive

How did COc1ccc(C(=O)Nc2ccc(-c3nnc4n3CCCC4)cc2)cn1 do in these assays?
IP6K1 inhibitor: -6.4; KDM5B inh: inactive

How did O=C(CCc1cc2n(n1)CCCNC2)Nc1ccccc1CCc1ccccn1 do in these assays?
IP6K1 inhibitor: -17.7; KDM5B inh: inactive

What do the screens show for `CN(C)CCCNC(=O)c1ccc2c(c1)N(S(C)(=O)=O)CC2`?
IP6K1 inhibitor: -3.6; KDM5B inh: inconclusive

What do the screens show for `COc1cccc(CNC(=O)C2CCCN(c3ccnc4ccnn34)C2)c1` (stereo unspecified)?
IP6K1 inhibitor: -7.2

Results for CCN(CC(=O)NC(C)(C)C)C(=O)c1cc(C(C)C)nc2ccccc12 ?
KDM5B inh: inactive

Results for Cc1nn(-c2ccc(C(=O)OCC(=O)NC(=O)NC3CCCCC3)cc2)c(C)c1Cl ?
KDM5B inh: inactive

How did CN(C)Cc1nnc(C2CC(NC(=O)c3ccnnc3)C2)n1C (stereo unspecified) do in these assays?
IP6K1 inhibitor: 12.7; KDM5B inh: inactive

Results for COc1nccnc1NC1CCN(C(=O)COc2ccccc2C)CC1 ?
IP6K1 inhibitor: 0.9; KDM5B inh: 31.6µM*

Results for O=c1c2nc(-c3ccc(Cl)cc3)ccc2ncn1Cc1ccccn1 ?
IP6K1 inhibitor: 5.9; KDM5B inh: 35.5µM*

What do the screens show for `CC(C)N1C(=O)S/C(=C\c2cc(Br)ccc2OCc2ccc(C(=O)O)cc2)C1=O`?
KDM5B inh: inactive

Results for O=C1NC2(CCCN([S+](=O)([O-])c3cccs3)C2)Oc2ccccc21 (stereo unspecified) ?
IP6K1 inhibitor: 19.6; KDM5B inh: inactive

Results for CCC(=O)Nc1cc(C(=O)NCc2ccc(N3CCN(C)CC3)cc2)c2ccc(C)nc2c1 ?
IP6K1 inhibitor: 8.1; KDM5B inh: inconclusive

Results for Cc1nc(C2CC(NC(=O)c3cnc(N)nc3C(F)(F)F)C2)cc(=O)[nH]1 (stereo unspecified) ?
IP6K1 inhibitor: 9.5; KDM5B inh: 28.2µM*

How did Cc1cc(C)c(C)c(S(=O)(=O)N2CCn3c(nn(CC4CC4)c3=O)C2)c1C do in these assays?
IP6K1 inhibitor: -4.6; KDM5B inh: inactive

Results for O=C(O)c1cnc(NCc2cccnc2)nc1-c1ccc(Cl)cc1 ?
IP6K1 inhibitor: -10.8; KDM5B inh: 31.6µM*

How did Cn1cnc(S(=O)(=O)NCC2Cn3cccc3CN2Cc2ccccc2)c1 (stereo unspecified) do in these assays?
IP6K1 inhibitor: -3.3; KDM5B inh: 28.2µM*

What do the screens show for `Cc1nc(CC2CCN(c3nccc(-c4cccnc4)n3)CC2)no1`?
IP6K1 inhibitor: -6.9; KDM5B inh: 22.4µM*

What do the screens show for `COc1cc(CNC(=O)c2cc(-c3cccc(N(C)C)c3)cc3ncn(C)c23)ccn1`?
IP6K1 inhibitor: -0.3; KDM5B inh: inactive

What do the screens show for `COc1ccc(NC2CCCN(C(=O)COc3ccc(C)cc3)C2)cc1` (stereo unspecified)?
KDM5B inh: inactive

What do the screens show for `Cc1ccc(C(=O)N2CCC3(CC2)CC(N(Cc2ccccc2)C2CC2)CCO3)cc1F` (stereo unspecified)?
IP6K1 inhibitor: 19.0; KDM5B inh: inactive

Results for COc1ncccc1-c1nc(-c2c(C)noc2C)cc2cc(C(C)C)oc12 ?
IP6K1 inhibitor: -8.9; KDM5B inh: 31.6µM*

How did Cc1ccc2oc(-c3ccc(C)c(NC(=O)c4cccs4)c3)nc2c1 do in these assays?
KDM5B inh: inactive

How did N#Cc1cccnc1N1CCCC(CO)(Cc2ccc(F)cc2F)C1 (stereo unspecified) do in these assays?
IP6K1 inhibitor: 6.5; KDM5B inh: inconclusive

How did CCOc1ccc(OCC)c(NC(=O)c2nc3ccccc3nc2N2CCCCC2)c1 do in these assays?
KDM5B inh: inactive

How did CC(C)[C@H](NC(=O)CCn1ccc2ccc(F)cc21)C(=O)O do in these assays?
KDM5B inh: inactive

Results for O=C(C1CCN(S(=O)(=O)c2cccs2)CC1)N1CCC(c2ccccc2)CC1 ?
IP6K1 inhibitor: 12.0

How did CNC(=O)NC(=O)CSc1nnc(-c2ccccc2Cl)n1-c1cccc(C(F)(F)F)c1 do in these assays?
KDM5B inh: inactive

What do the screens show for `CN(CC(=O)N1CCc2ccccc2C1)S(=O)(=O)c1ccc(Br)cc1`?
KDM5B inh: inactive

How did COCC1CN(C(=O)c2nccn2C)CC12CCNCC2 (stereo unspecified) do in these assays?
IP6K1 inhibitor: 26.0; KDM5B inh: 25.1µM*

How did C1=C(CCNc2ncncc2-c2nc(-c3ccccc3)no2)CCCC1 do in these assays?
IP6K1 inhibitor: -6.3; KDM5B inh: 28.2µM*

What do the screens show for `COc1ccccc1N1C(=O)NC(NC(=O)c2cccc(Cl)c2)(C(F)(F)F)C1=O` (stereo unspecified)?
KDM5B inh: inactive

Results for O=C(NCCc1c[nH]c2ccccc12)c1cccc(F)c1 ?
KDM5B inh: inactive

How did O=C(O)C1CCN(C(=O)c2ccoc2)CC1 do in these assays?
KDM5B inh: inactive

What do the screens show for `Cc1cc(C)n(Cc2ccc(C(=O)NCC3Cn4cccc4CN3Cc3ccccc3)o2)n1` (stereo unspecified)?
IP6K1 inhibitor: -17.9; KDM5B inh: 31.6µM*

Screens as filed in PubChem.
